This note sets out measurements from the supplement of paper PMC3414501.

Where a name gives a salt, the structure may show the parent alone.
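Note: active if sensitivity score above 5.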

This test has as its system S. cerevisiae SK1 pCDA2-eGFP (USY613), sporulating. In words: CDA2-GFP sporulation assay sensitivity score (z-score vs DMSO controls); higher = stronger inhibition of sporulation, active = hit call of the paper.
As to `CNCCCC12CCC(c3ccccc31)c1ccccc12` [Maprotilline hydrochloride] (stock concentration (mM, diluted 1:100): 10), the “CDA2-GFP sporulation assay sensitivity score” value is 0.21 (inactive).
To `CC1(C)C[C@@H]1C(=O)N/C(=C\CCCCSC[C@H](N)C(=O)O)C(=O)O` [Cilastatin] (stock concentration (mM, diluted 1:100): 9.4) belongs -1.2 (inactive); to `CNCCCCOc1ccccc1Cc1ccccc1` [Bifemelane] (stock concentration (mM, diluted 1:100): 10), 1.21 (inactive); to `Clc1ccc2c(c1)CCc1cccnc1C2=C1CCNCC1` [Desloratadine] (stock concentration (mM, diluted 1:100): 10), 8.67 (inactive).
With `O=c1cnn([C@@H]2O[C@H](CO)[C@@H](O)[C@H]2O)c(=O)[nH]1` [6-Azauridine] (stock concentration (mM, diluted 1:100): 10), the “CDA2-GFP sporulation assay sensitivity score” value was 0.6 (inactive).
As to `O=C(O[C@@H]1C[C@@H]2C[C@H]3C[C@H](C1)N2CC3=O)c1c[nH]c2ccccc12` [Dolasetron mesylate] (stock concentration (mM, diluted 1:100): 10.4), the “CDA2-GFP sporulation assay sensitivity score” value is -1 (inactive).
`CN(C)CCC=C1c2ccccc2COc2ccccc21` [Doxepin] (stock concentration (mM, diluted 1:100): 10): the “CDA2-GFP sporulation assay sensitivity score” value is 18.2 (active).
On to `C=C1/C(=C\C=C2/CCC[C@]3(C)[C@@H]([C@H](C)CCCC(C)(C)O)CC[C@@H]23)C[C@@H](O)C[C@@H]1O` [Calcitriol] (stock concentration (mM, diluted 1:100): 10), for which the “CDA2-GFP sporulation assay sensitivity score” value was 3.05 (inactive).
